Laboratory results reported in PubChem BioAssay (Tox21).
Inconclusive results are not listed. Activity calls are given as the source filed them. Unless noted, calls come from the whole dose curve.

Experiments:
[1] = Nuclear factor erythroid 2-related factor 2/antioxidant responsive element (Nrf2/ARE) small molecule agonists: qHTS cell viability counter screen in human keratinocytes (AID 1919968; active = well fitted curve in the direction sought with a large enough effect in the repeat runs; an effect the other way counts as inactive or inconclusive; note: nearly all actives have a fitted effect of over 55% in size; note: potency is the fitted concentration of half-maximal effect)
Summary of the method: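 Measured as CellTiter-Fluor fluorescence, this readout tracks cytotoxicity in the same wells as the ARE-luciferase screen. HaCaT reporter cells (1,500/well) received compounds after a 5 h pre-incubation and were exposed for 23 h.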

[2] = Nuclear factor erythroid 2-related factor 2/antioxidant responsive element (Nrf2/ARE) small molecule agonists: luciferase reporter gene qHTS assay in human keratinocytes (AID 1919969); note: nearly all actives have a fitted effect of over 35% in size; note: potency is the fitted concentration of half-maximal effect
[3] = target: Gonadotropin-releasing hormone receptor (Homo sapiens) (UniProt P30968); experiment: Human gonadotropin-releasing hormone receptor (GnRHR) small molecule agonists, calcium flux assay in GnRHR-HEK293 cells (AID 1920063); note: nearly all actives have a fitted effect of over 35% in size
Gonadotropin-releasing hormone receptor (Homo sapiens), sequence (P30968 whole entry, looked up): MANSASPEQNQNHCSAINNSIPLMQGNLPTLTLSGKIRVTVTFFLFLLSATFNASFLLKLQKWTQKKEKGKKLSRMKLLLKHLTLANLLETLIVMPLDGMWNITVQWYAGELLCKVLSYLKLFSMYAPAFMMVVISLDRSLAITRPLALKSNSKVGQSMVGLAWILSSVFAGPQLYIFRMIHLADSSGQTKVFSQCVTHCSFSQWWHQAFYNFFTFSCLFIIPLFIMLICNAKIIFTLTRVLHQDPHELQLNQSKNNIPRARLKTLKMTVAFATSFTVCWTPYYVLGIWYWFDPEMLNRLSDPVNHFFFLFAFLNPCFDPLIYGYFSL
Summary of the method: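 Fluorescence kinetics (480 nm excitation, 540 nm emission; 3 min, 1 s steps) report calcium mobilisation in human GnRHR-HEK293 cells in agonist mode. Dye incubation: 1 h, 37 C.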

[4] = target: KiSS-1 receptor (Homo sapiens) (UniProt Q969F8); experiment: Human kisspeptin (KISS1R) small molecule agonists, calcium flux assay in KISS1R-HEK293 cells (AID 1920064; active = well fitted curve in the direction sought with a large enough effect in the repeat runs; an effect the other way counts as inactive or inconclusive)
KiSS-1 receptor (Homo sapiens), sequence (Q969F8 whole entry, looked up): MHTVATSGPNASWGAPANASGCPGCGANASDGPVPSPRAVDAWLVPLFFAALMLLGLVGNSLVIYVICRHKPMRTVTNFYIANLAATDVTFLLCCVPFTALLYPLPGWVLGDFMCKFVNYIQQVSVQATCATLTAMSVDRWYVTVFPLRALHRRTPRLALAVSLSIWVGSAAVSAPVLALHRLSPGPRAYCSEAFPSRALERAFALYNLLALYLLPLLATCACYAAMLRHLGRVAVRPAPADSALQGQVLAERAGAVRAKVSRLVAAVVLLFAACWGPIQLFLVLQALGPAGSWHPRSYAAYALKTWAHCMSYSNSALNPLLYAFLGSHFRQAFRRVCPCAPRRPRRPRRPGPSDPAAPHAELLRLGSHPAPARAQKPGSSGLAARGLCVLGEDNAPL
Summary of the method: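 Measures KISS1R agonism through calcium-sensitive dye fluorescence in stably transfected HEK293 cells, read for 3 min after pin-tool compound delivery; 15-point titrations in triplicate.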

[5] = G protein-coupled receptor (GPCR) small molecule agonists, calcium flux assay: HEK293 wild type cell line counter screen (AID 1920065)
Summary of the method: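 Readout: fluorescence at 480 nm excitation/540 nm emission, sampled at 1 s intervals for 3 min. Cells had been cultured 18 h, then dye-loaded 1 h at 37 C before compound or ATP addition.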

[6] = p53 small molecule agonists, cell-based qHTS assay with rat liver microsomes (AID 1963578); note: potency is the fitted concentration of half-maximal effect
Summary of the method: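 Agonist mode in p53RE-bla reporter cells, with compounds co-incubated 16 h at 37 C alongside 0.5 mg/mL rat liver microsomes and 0.5 mg/mL NADPH (final), followed by a 2 h LiveBLAzer detection step.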

[7] = p53 small molecule agonists, cell-based qHTS assay with rat liver microsomes: qHTS cell viability counter screen (AID 1963580); note: nearly all actives have a fitted effect of over 45% in size
Summary of the method: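 Viability is assessed in parallel with the p53 reporter read: HCT-116 p53RE-bla cells receive compounds plus rat microsomes and NADPH (0.5 mg/mL final apiece), incubate 16 h at 37 C, and then CellTiter-Glo luminescence is recorded.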

[8] = p53 small molecule agonists, cell-based qHTS assay: qHTS cell viability counter screen (AID 1963581); note: nearly all actives have a fitted effect of over 45% in size
Summary of the method: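 In the same plates used for the p53 bla reporter, HCT-116 cells given compounds for 16 h at 37 C received CellTiter-Glo; luminescence was recorded 30 min later at room temperature.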

[9] = p53 small molecule agonists, cell-based qHTS assay (AID 1963582; active = well fitted activation curve with a large enough effect in the signal ratio in the repeat runs, not every such curve was filed as active; the % refers to the signal ratio; note: potency is the fitted concentration of half-maximal effect)
Summary of the method: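 Compounds are pin-transferred in DMSO onto p53RE-bla cells and incubated 16 h at 37 C. The B/G FRET beta-lactamase substrate is then applied for 2 h at RT and fluorescence recorded.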

[10] = target: 5-hydroxytryptamine receptor 2A (Homo sapiens) (UniProt P28223); experiment: 5-hydroxytryptamine receptor 2A (HTR2A) small molecule agonists, cell-based qHTS assay (AID 1963587); note: nearly all actives have a fitted effect of over 30% in size; note: potency is the fitted concentration of half-maximal effect
5-hydroxytryptamine receptor 2A (Homo sapiens), sequence (P28223 whole entry, looked up): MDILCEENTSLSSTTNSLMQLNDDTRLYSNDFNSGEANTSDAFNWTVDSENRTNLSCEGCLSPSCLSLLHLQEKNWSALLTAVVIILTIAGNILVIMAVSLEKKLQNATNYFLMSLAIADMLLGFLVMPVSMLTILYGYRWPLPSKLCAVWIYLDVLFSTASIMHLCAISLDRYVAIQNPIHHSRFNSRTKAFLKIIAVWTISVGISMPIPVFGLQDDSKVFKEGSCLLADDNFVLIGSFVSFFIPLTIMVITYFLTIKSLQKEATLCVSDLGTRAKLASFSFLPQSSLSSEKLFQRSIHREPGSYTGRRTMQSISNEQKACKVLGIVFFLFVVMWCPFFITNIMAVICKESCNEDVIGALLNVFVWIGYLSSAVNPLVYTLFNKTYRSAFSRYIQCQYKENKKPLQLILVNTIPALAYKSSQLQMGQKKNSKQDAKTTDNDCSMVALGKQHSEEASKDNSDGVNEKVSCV
Summary of the method: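 CHO cells stably expressing human HTR2A, plated 18 h, loaded with calcium dye 1 h at 37 C. Agonist mode: compounds added and intracellular calcium fluorescence recorded kinetically for 2 min at 1 sec intervals.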

[11] = target: Muscarinic acetylcholine receptor M1 (Homo sapiens) (UniProt P11229); experiment: Cholinergic receptor muscarinic 1 (CHRM1) small molecule antagonists, cell-based qHTS assay (AID 1963588); note: nearly all actives have a fitted effect of over 40% in size; note: potency is the fitted concentration of half-maximal effect
Muscarinic acetylcholine receptor M1 (Homo sapiens), sequence (P11229 whole entry, looked up): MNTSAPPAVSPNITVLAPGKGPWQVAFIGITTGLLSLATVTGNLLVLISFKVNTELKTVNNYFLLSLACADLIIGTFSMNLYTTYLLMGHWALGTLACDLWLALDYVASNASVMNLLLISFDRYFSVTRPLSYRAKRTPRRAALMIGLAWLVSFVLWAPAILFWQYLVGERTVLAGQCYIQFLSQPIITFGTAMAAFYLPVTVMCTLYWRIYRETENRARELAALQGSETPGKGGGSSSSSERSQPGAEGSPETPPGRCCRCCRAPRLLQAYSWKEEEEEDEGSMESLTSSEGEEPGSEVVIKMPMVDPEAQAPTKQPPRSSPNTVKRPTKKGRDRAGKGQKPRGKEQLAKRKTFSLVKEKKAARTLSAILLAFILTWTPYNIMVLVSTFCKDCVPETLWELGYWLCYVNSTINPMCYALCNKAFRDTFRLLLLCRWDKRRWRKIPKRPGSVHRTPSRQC
Summary of the method: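 CHRM1-CHO calcium-flux assay, antagonist mode. Cells were seeded 18 h, dye-loaded 1 h at 37 C and given compound for 5 min at RT, then acetylcholine was added at 50nM. FDSS fluorescence was read 3 min; 15 concentrations, three runs.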

[12] = target: Muscarinic acetylcholine receptor M1 (Homo sapiens) (UniProt P11229); experiment: Cholinergic receptor muscarinic 1 (CHRM1) small molecule agonists, cell-based qHTS assay (AID 1963589); note: nearly all actives have a fitted effect of over 35% in size; note: potency is the fitted concentration of half-maximal effect
Summary of the method: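 Each compound was tested at 15 concentrations across three independent runs on dye-loaded CHO cells stably expressing human CHRM1, reading intracellular calcium fluorescence kinetically at 1 sec intervals.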

[13] = cAMP Responsive Elements (CRE) small molecule antagonists, cell-based qHTS assay (AID 1963591; active = well fitted inhibition curve with a large enough effect in the signal ratio in the repeat runs, not every such curve was filed as active; the % refers to the signal ratio)
Summary of the method: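 Inhibition of NKH477-driven (0.25 uM final) CRE-beta-lactamase signal in HEK293T cells, 3 h compound exposure at 37 °C, detected by FRET substrate fluorescence.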

[14] = target: Beta-2 adrenergic receptor (Homo sapiens) (UniProt P07550); experiment: Adrenergic beta2 receptor (ADRB2) small molecule antagonists, cell-based qHTS assay (AID 1963592); note: nearly all actives have a fitted effect of over 50% in size; note: potency is the fitted concentration of half-maximal effect; for activity change, negative = inhibition: series mostly up to about 92 µM
Beta-2 adrenergic receptor (Homo sapiens), sequence (P07550 whole entry, looked up): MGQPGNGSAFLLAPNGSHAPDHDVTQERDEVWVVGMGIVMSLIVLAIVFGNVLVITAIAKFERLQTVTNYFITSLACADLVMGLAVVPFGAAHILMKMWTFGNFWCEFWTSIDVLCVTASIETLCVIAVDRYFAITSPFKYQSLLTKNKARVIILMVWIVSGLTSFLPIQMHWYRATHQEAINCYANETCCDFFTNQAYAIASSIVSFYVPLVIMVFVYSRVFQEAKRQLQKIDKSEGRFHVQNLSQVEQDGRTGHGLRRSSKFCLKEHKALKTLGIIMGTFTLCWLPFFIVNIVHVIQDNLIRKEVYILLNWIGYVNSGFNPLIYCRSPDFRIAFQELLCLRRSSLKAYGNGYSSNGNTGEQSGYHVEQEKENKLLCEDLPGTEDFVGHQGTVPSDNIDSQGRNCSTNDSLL
Summary of the method: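 Cells (CHO, stable ADRB2 overexpression) incubated 18-20hr at 37C; compounds added from DMSO; agonist mix (1nM isoproterenol, 100uM IBMX, 25uM Ro-20-1724) added; 0.5hr RT; d2-cAMP and anti-cAMP-cryptate added; 1hr RT; 665/615 nm read.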

[15] = target: D(2) dopamine receptor (Homo sapiens) (UniProt P14416); experiment: Dopamine D2 receptor (DRD2) small molecule agonists, cell-based qHTS assay (AID 1963594); note: nearly all actives have a fitted effect of over 35% in size
D(2) dopamine receptor (Homo sapiens), sequence (P14416 whole entry, looked up): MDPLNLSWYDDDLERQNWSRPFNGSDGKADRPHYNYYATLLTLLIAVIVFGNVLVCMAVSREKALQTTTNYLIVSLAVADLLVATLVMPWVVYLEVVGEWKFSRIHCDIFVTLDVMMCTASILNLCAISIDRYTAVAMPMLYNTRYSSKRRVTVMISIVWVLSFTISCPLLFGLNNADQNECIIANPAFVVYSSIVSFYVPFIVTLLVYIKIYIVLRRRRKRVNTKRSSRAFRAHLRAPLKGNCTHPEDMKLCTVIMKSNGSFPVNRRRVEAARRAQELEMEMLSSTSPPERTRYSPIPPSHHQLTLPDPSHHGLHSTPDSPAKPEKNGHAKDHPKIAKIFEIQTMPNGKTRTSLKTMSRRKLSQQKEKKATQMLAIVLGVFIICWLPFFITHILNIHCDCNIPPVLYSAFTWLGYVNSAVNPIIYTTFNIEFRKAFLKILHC
Summary of the method: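 HEK293 cells stably expressing human DRD2, pre-treated with PDE inhibitor Ro20-1724 (0.1 mM final) and compound 10 min at room temperature, then stimulated with NKH477 (200nM […]) for 30 min. cAMP read by HTRF (665/620 nm).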

[16] = target: D(2) dopamine receptor (Homo sapiens) (UniProt P14416); experiment: Dopamine D2 receptor (DRD2) small molecule antagonists, cell-based qHTS assay (AID 1963595; active = well fitted inhibition curve with a large enough effect in the signal ratio in the repeat runs, with a control signal flat; the % refers to the signal ratio; note: potency is the fitted concentration of half-maximal effect)
Summary of the method: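 In this cell-based antagonist screen, compounds act for 10 min at room temperature before a 30 min challenge with 12 nM quinpirole and 200 nM NKH477. cAMP is quantified by HTRF competition in DRD2-HEK293 cells containing 0.1 mM Ro20-1724.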

[17] = p53 small molecule agonists, cell-based qHTS assay with human liver microsomes: qHTS cell viability counter screen (AID 1963579); note: nearly all actives have a fitted effect of over 45% in size; note: potency is the fitted concentration of half-maximal effect
Summary of the method: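 Metabolically activated exposure: compounds, human liver microsomes and NADPH (0.5 mg/mL final apiece) were added to p53RE-bla cells seeded 5 h earlier, left 16 h at 37 C, and then assessed for viability by CellTiter-Glo luminescence.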

[18] = target: 5-hydroxytryptamine receptor 2A (Homo sapiens) (UniProt P28223); experiment: 5-hydroxytryptamine receptor 2A (HTR2A) small molecule antagonists, cell-based qHTS assay (AID 1963586); note: nearly all actives have a fitted effect of over 45% in size; note: potency is the fitted concentration of half-maximal effect
Summary of the method: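 Antagonist-mode intracellular calcium assay: DOI (4 nM) added after 5 min compound pre-incubation at room temperature to dye-loaded HTR2A-CHO cells. Fluorescence followed for 3 min, sampled every second.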

[19] = cAMP Responsive Elements (CRE) small molecule agonists, cell-based qHTS assay (AID 1963590); note: potency is the fitted concentration of half-maximal effect
Summary of the method: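 Cell line: CRE-bla HEK 293T; medium DMEM/10% dialyzed FBS/0.1 mM NEAA/1 mM pyruvate/25 mM HEPES; 3 h compound exposure; beta-lactamase FRET readout after 2 h substrate loading at RT.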

[20] = target: Beta-2 adrenergic receptor (Homo sapiens) (UniProt P07550); experiment: Adrenergic beta2 receptor (ADRB2) small molecule agonists, cell-based qHTS assay (AID 1963593);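 note: CHO cells stably overexpressing human ADRB2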
Summary of the method: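 CHO cells stably over-expressing ADRB2 were plated overnight at 37C, then dosed with compounds plus a stimulation mix containing 100uM IBMX and 25uM Ro-20-1724 for 0.5hr at room temperature. cAMP was measured by HTRF competition, 1hr.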
% is set by controls: 0 for no effect and ±100 for the full control effect.

CC/C(C)=N\O[Si](C)(O/N=C(\C)CC)O/N=C(\C)CC
inactive: Potency [1] | Potency [2] | Potency [3] | Potency [4] | Potency [5] | Potency [6] | Potency [7] | Potency [8] | Potency [9] | Potency [10] | Potency [12] | Potency [13] | Potency [14] | Potency [15] | Potency [16]
active: Potency [11] 3.39 µM

Cc1[nH]c(C)c(Cl)c(=O)c1Cl
inactive: activity change, negative = cytotoxicity [1] 5.34% [at 19 µM] | activity, positive = activation [2] 3.75% [at 19 µM] | activity change [3] -0.0007% [at 11.8 µM, stronger effect = higher value] | activation [4] -1.04% [at 15.8 µM] | activation [5] -1.57% [at 11.8 µM] | activity change, negative = cytotoxicity [17] -0.426% [at 13.5 µM] | activity change, negative = cytotoxicity [7] 4.54% [at 13.5 µM] | activity change, negative = cytotoxicity [8] 15.4% [at 13.5 µM] | activity, negative = inhibition [18] 81.1% [at 12.7 µM] | activation [10] -10% [at 15.9 µM] | activity, negative = inhibition [11] 9.6% [at 12.6 µM] | activation [12] 0.215% [at 15.8 µM] | activation [19] -0.819% [at 19 µM] | activity change, negative = inhibition [13] -0.412% [at 18.9 µM] | activity change, negative = inhibition [14] -0.0462% [at 19 µM] | activation [20] 13.3% [at 19 µM] | activation [15] -3.57% [at 19 µM] | activity change, negative = inhibition [16] 7.52% [at 18.9 µM]

NC(=O)Cn1c(=O)cc(CCN2CCN(c3nccc4sccc34)CC2)c2ccc(F)cc21
inactive: Potency [1] | Potency [2] | Potency [3] | Potency [4] | Potency [5] | Potency [6] | Potency [7] | Potency [8] | Potency [9] | Potency [12] | Potency [15] | Potency [16]
active: Potency [11] 23.7 µM | Potency [14] 27.3 µM

Nc1nc2ccc(OC(F)(F)F)cc2s1
inactive: Potency [1] | Potency [2] | Potency [3] | Potency [4] | Potency [5] | Potency [6] | Potency [7] | Potency [8] | Potency [19] | Potency [13] | Potency [14] | Potency [16]

CN(C)CCOc1ccc(/C(=C(/CCCl)c2ccccc2)c2ccccc2)cc1
active: Potency [1] 22.8 µM | Potency [17] 30.3 µM | Potency [10] 40.9 µM | Potency [14] 57.2 µM | Potency [16] 57.2 µM
inactive: Potency [2] | Potency [3] | Potency [4] | Potency [5] | Potency [6] | Potency [11] | Potency [12] | Potency [15]

Nc1nc(Cl)nc2c1ncn2[C@H]1C[C@H](O)[C@@H](CO)O1
active: Potency [9] 572 nM | Potency [19] 60.7 µM
inactive: Potency [1] | Potency [2] | Potency [3] | Potency [4] | Potency [5] | Potency [17] | Potency [7] | Potency [8] | Potency [14] | Potency [15] | Potency [16]

O/N=C/C=N/O
inactive: Potency [1] | Potency [2] | Potency [3] | Potency [4] | Potency [5] | Potency [17] | Potency [7] | Potency [8] | Potency [18] | Potency [10] | Potency [11] | Potency [12] | Potency [19] | Potency [13] | Potency [14] | Potency [20] | Potency [15] | Potency [16]

CCO[Si](CCCS)(OCC)OCC
inactive: Potency [1] | Potency [2] | Potency [3] | Potency [4] | Potency [5] | Potency [6] | Potency [7] | Potency [9] | Potency [18] | Potency [10] | Potency [11] | Potency [12] | Potency [19] | Potency [13] | Potency [14] | Potency [20] | Potency [15] | Potency [16]

Cc1ccc2nc(-c3ccc(N)cc3)sc2c1S(=O)(=O)O
inactive: Potency [1] | Potency [3] | Potency [4] | Potency [5] | Potency [7] | Potency [10] | Potency [11] | Potency [12] | Potency [13] | Potency [14] | Potency [20] | Potency [15] | Potency [16]
active: Potency [2] 10.7 µM | Potency [6] 17.9 µM

CC(=O)OC(C)OC(=O)C(C)c1ccc(-c2ccccc2)c(F)c1 (stereo not given)
inactive: Potency [1] | Potency [2] | Potency [3] | Potency [4] | Potency [5] | Potency [6] | Potency [8] | Potency [10] | Potency [11] | Potency [12] | Potency [14] | Potency [20] | Potency [15] | Potency [16]

CCCCOC(=O)CCCCC(=O)OCCCC
inactive: Potency [1] | Potency [2] | Potency [3] | Potency [4] | Potency [5] | Potency [17] | Potency [7] | Potency [8] | Potency [18] | Potency [10] | Potency [11] | Potency [12] | Potency [19] | Potency [13] | Potency [14] | Potency [20] | Potency [15] | Potency [16]

COc1ccccc1N1CCN(CC(O)COc2cccc3ccccc23)CC1 (stereo not given)
active: Potency [18] 5.79 µM | Potency [14] 2.11 µM | Potency [16] 33.5 µM
inactive: Potency [1] | Potency [2] | Potency [3] | Potency [4] | Potency [5] | Potency [6] | Potency [8] | Potency [10] | Potency [11] | Potency [12] | Potency [19]

c1cc(CCCc2ccncc2)ccn1
inactive: Potency [1] | Potency [2] | Potency [3] | Potency [4] | Potency [5] | Potency [17] | Potency [7] | Potency [8] | Potency [18] | Potency [10] | Potency [11] | Potency [12] | Potency [19] | Potency [13] | Potency [14] | Potency [20] | Potency [15]

COC(=O)C1=C(C)NC(C)=C(C(=O)OCC(C)=O)C1c1ccccc1[N+](=O)[O-] (stereo not given)
inactive: Potency [1] | Potency [2] | Potency [3] | Potency [4] | Potency [5] | Potency [6] | Potency [7] | Potency [8] | Potency [9] | Potency [18] | Potency [10] | Potency [11] | Potency [19] | Potency [13] | Potency [14] | Potency [15] | Potency [16]

CCCCCCCCCCCCSCCOCCO
active: Potency [12] 37.9 nM
inactive: Potency [1] | Potency [2] | Potency [3] | Potency [4] | Potency [5] | Potency [17] | Potency [7] | Potency [8] | Potency [18] | Potency [10] | Potency [11] | Potency [19] | Potency [13] | Potency [14] | Potency [20] | Potency [15] | Potency [16]
